DUX4 inh – DUX4-mediated transcription inhibition; 0.8% of 37,000 active; AID 1224904; 293T-iDUX4 ZSCAN4-Gaussia luciferase reporter, 24 h; hits give low values; activity change, negative = inhibition, % (concentration not given with the values);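 active means mean inhibition of at least 10% in the main channel, exceeding the control channel by a set limit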;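 further: 0% = median of neutral control wells and -100% = median of positive control wells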
* = called active by the depositor; ! = not active in a repeat. Shown is part of a subset that was picked to be rich in hits.

SMILES	DUX4 inh
COc1ccc(S(=O)(=O)N2[C@@H]3CNC[C@H]2C3c2ccc(-c3ccccc3OC)cc2)cc1 (some centres undefined)	12.5
O=C(CN1CCOCC1)N1CCCCN2[C@H](CO)[C@H](c3ccc(/C=C/c4ccccc4)cc3)[C@H]2C1	5.1
COc1ccc(NC(=O)N(C)C[C@@H]2OCCCC[C@H](C)Oc3ccc(NS(=O)(=O)c4cccs4)cc3C(=O)N([C@H](C)CO)C[C@H]2C)cc1	-1.0
CN(C)CC(=O)Nc1ccc2c(c1)[C@H]1C[C@H](CC(=O)NCc3ccc(-c4ccccc4)cc3)O[C@@H](CO)[C@H]1O2	-9.0
COCC(=O)Nc1ccc2c(c1)C(=O)N(C)[C@H]1CC[C@H](CC(=O)NCc3ccc(OC)cc3)O[C@@H]1CO2	1.6
COc1cccc(CN(C)C[C@@H]2OCc3cn(nn3)CCCC(=O)N([C@H](C)CO)C[C@@H]2C)c1	7.0
CN(C)C(=O)c1cccc(-c2ccc(C3[C@H]4CNC[C@@H]3N4S(=O)(=O)Cc3ccccc3)cc2)c1 (some centres undefined)	8.9
O=C(NC[C@H]1[C@@H](c2ccccc2)[C@H](CO)N1C(=O)C1CCC1)NC1CCCC1	-0.8
Cc1ccccc1-c1ccc(C2[C@H]3CNC[C@@H]2N3S(=O)(=O)c2cccc(F)c2)cc1 (some centres undefined)	2.2
CN(C)C(=O)c1cccc(-c2ccc(C3[C@@H]4CN(S(=O)(=O)c5cccc(Cl)c5)C[C@H]3N4)cc2)c1 (some centres undefined)	-28.2*
C/C=C/c1ccc(C2[C@H]3CNC[C@@H]2N3Cc2ccc3c(c2)OCO3)cc1 (some centres undefined)	8.5
COc1ccccc1-c1ccc(C2[C@@H]3CN(S(=O)(=O)c4ccc(C)cc4)C[C@H]2N3)cc1 (some centres undefined)	-33.7*!
N#Cc1cccc(-c2ccc(C3[C@@H]4CN(S(=O)(=O)c5ccccc5)C[C@H]3N4)cc2)c1 (some centres undefined)	-41.1*!
COc1ccccc1CN1[C@@H](CO)[C@H](c2ccccc2)C12CN(C(C)=O)C2	-5.5
C[C@@H]1CN([C@@H](C)CO)C(=O)c2c(c3ccccc3n2C)-c2ccccc2CO[C@H]1CN(C)Cc1ccc(-c2ccccc2)cc1	-2.3
Cn1cnc(S(=O)(=O)N2CC[C@@H]3[C@H]2c2cc(C4=CCCCC4)ccc2N[C@@H]3CO)c1	20.4
CO[C@@H]1CN(C)C(=O)c2ccc(NC(C)=O)cc2OC[C@H](C)N(Cc2cccnc2)C[C@H]1C	2.0
OC[C@@H]1[C@@H](c2ccc(C#Cc3ccccc3F)cc2)[C@@H]2CN(Cc3cncnc3)CCCCN12	-4.3
C[C@@H]1CN([C@H](C)CO)C(=O)c2c(c3ccccc3n2C)-c2ccccc2CO[C@@H]1CN(C)Cc1ccc(C(F)(F)F)cc1	-43.0*
O=C(C[C@@H]1C[C@H]2c3cc(NC(=O)Cc4ccncc4)ccc3O[C@H]2[C@H](CO)O1)NCc1cc(F)ccc1F	-3.7
Cc1cccc(S(=O)(=O)N2C[C@@H]3N[C@H](C2)C3c2ccc(-c3cncnc3)cc2)c1 (some centres undefined)	-4.1
COc1ccccc1CNC(=O)C[C@H]1C[C@H]2c3cc(NC(=O)Cc4ccncc4)ccc3O[C@H]2[C@H](CO)O1	-34.4*
CCC(=O)N1C[C@@H](C)[C@H](OC)CN(C)C(=O)c2ccc(NC(=O)C3CCOCC3)cc2OC[C@H]1C	2.2
CC(C)CC#Cc1ccc([C@H]2[C@H](CO)N3C(=O)CN(S(=O)(=O)c4ccccc4)C[C@@H]23)cc1	4.4
O=C(C1CCCC1)N1C[C@@H]2N[C@H](C1)C2c1ccc(-c2ccncc2)cc1 (some centres undefined)	-27.9*!
SMILES	DUX4 inh
C/C=C/c1ccc(C2[C@@H]3CN(S(=O)(=O)c4ccc(C)cc4)C[C@H]2N3)cc1 (some centres undefined)	3.8
O=C(c1cccc(F)c1)N1CCCCN2[C@H](C1)[C@H](c1ccc(/C=C/c3ccccc3)cc1)[C@@H]2CO	-9.3
C[C@@H]1CN([C@H](C)CO)C(=O)c2c(c3ccccc3n2C)-c2ccccc2CO[C@@H]1CN(C)C(=O)Nc1ccccc1C(F)(F)F	-1.1
O=C(C[C@@H]1C[C@@H]2c3cc(NC(=O)Cc4ccncc4)ccc3O[C@@H]2[C@@H](CO)O1)NCc1cccc(F)c1	-5.4
CNC[C@@H]1OCCCC[C@@H](C)Oc2ccc(N)cc2C(=O)N([C@@H](C)CO)C[C@H]1C	-0.8
COc1ccccc1NC(=O)N(C)C[C@@H]1OCc2ccccc2-c2c(n(C)c3ccccc23)C(=O)N([C@H](C)CO)C[C@H]1C	2.5
CCCC(=O)N1CCC2(CC1)CN(C(=O)CN1CCOCC1)[C@H](CO)c1c2c2ccc(OC)cc2n1C	10.2
O=C1CNC[C@@H]2[C@@H](c3ccc(C#Cc4cccnc4)cc3)[C@@H](CO)N12	-19.5*
CCCNC(=O)N1CC2(C1)[C@@H](c1ccccc1)[C@H](CO)N2CC1CCOCC1	17.0
OC[C@@H]1[C@@H](c2ccc(/C=C/c3ccccc3)cc2)[C@@H]2CN(Cc3cncnc3)CCCCN12	0.3
Cc1cccc(-c2ccc([C@H]3[C@H]4CN(CCC(F)(F)F)CCCCN4[C@H]3CO)cc2)c1	-49.3*
